The campaign covered roughly 68,000 compounds. About 2,700 (4%) showed an effect of 50% or more. This is one part of a sample in which strong results are shown more often than they occur.
These compounds were tested on Plasmodium berghei (assay: Screen against P. berghei liver stage (PbLuc), transformed with Luciferase, at 2uM). Conditions: tested at 2 uM.
Type: functional, HepG2
Work on `c1ccc(CN2CCCC2Cn2cncn2)nc1` (stereo not drawn) yielded an INHIBITION of 23.11%.
Compound `CC(c1ccccn1)N(C)C(=O)NCCn1c(=O)oc2ccccc21` (stereo not drawn) has an INHIBITION of 40.4%.
`CCC(C)NC(=O)Nc1cccc(OCCCC#N)c1` (stereo not drawn) was tested, and the INHIBITION was 12.39%.
With `COC(=O)c1cnc2c(c(C)nn2C)c1OC` the INHIBITION was -8.44%.
`CN(C)C(=O)c1cnc(-c2ccc3c(c2)OCO3)s1` was tested, and the INHIBITION was -197.6%.
Work on `Cc1nonc1C(=O)N1CCc2c(ncn2CCc2ccccc2)C1` yielded an INHIBITION of 17.2%.
Work on `Cc1nc(N2C[C@H]3CNC[C@H]3C2)c2sccc2n1` yielded an INHIBITION of 50.98%.
`Cc1nc(C2CCCN(C(=O)c3c[nH]c(C(C)C)n3)C2)no1` (stereo not drawn) showed an INHIBITION of 13.3%.
`COc1ccccc1C1=NOC(CC2(C(=O)O)CCOCC2)C1` (stereo not drawn) showed an INHIBITION of 8.89%.
Work on `CN(C)C(=O)[C@H]1C[C@H]2OCC[C@H]2N(Cc2ccc(F)cc2)C1` yielded an INHIBITION of 35.38%.
`CCc1nc(C)c(-c2nccn2CC2CCN(C3CCCC3)CC2)[nH]1` gave an INHIBITION of 56.81%.
For `CN(CC(N)=O)S(=O)(=O)c1ccc(F)cc1F`, the INHIBITION was 0.44%.
In the case of `Cc1ccsc1-c1nccn1CCN(C)S(C)(=O)=O`, the INHIBITION is reported as 4.48%.
`CC(=O)Nc1ccc(CN2CCc3[nH]cnc3C2c2nccn2C)cc1` (stereo not drawn) showed an INHIBITION of -42.54%.
With `Cc1ncsc1C(=O)NC1CCN(Cc2cccc3c2OCCO3)CC1` the INHIBITION was 21.83%.
Compound `CN(Cc1ccc(Cl)s1)C(=O)NCCC(=O)N1CCCCCC1` has an INHIBITION of -12.84%.
For `CCN1CCN(CC(C)(O)c2cccc(C(F)(F)F)c2)CC1` (stereo not drawn), the INHIBITION was 69.41%.
Compound `CCc1ccc(CNc2ccccc2CN2CCC(O)CC2)o1` has an INHIBITION of -10.29%.
`O=C(Cc1ccc(F)cc1)NCCNCc1cccc(O)c1` gave an INHIBITION of -49.9%.
`CN1CCC(N(Cc2ccncc2)Cc2nc3c(s2)CCCC3)CC1` gave an INHIBITION of -1.15%.
For `Cc1cccc(CN2CC[C@@H]3[C@@H]2CCN3C(=O)c2cnoc2C)n1`, the INHIBITION was -15.6%.
With `CCCn1cnc2c1CN(S(=O)(=O)Cc1ccccc1)[C@H](C(=O)OC)C2` the INHIBITION was 60.6%.
`CC(C)CCN1CC2(CCCN(C(=O)CNC(=O)N(C)C)C2)CCC1=O` (stereo not drawn) gave an INHIBITION of 58.03%.
Compound `Cc1cccc(-n2nc(CC(C)C)nc2CCC(=O)N(C)C)c1` has an INHIBITION of 8.13%.
Work on `COC(=O)c1sccc1S(=O)(=O)NCCC(O)c1ccco1` (stereo not drawn) yielded an INHIBITION of 4.89%.
`CNC(=O)C(C)CN(C)C(=O)Nc1cc(F)cc(Br)c1` (stereo not drawn) gave an INHIBITION of -0.47%.
With `CCc1ncc2c(n1)CN(Cc1nnc(C)o1)CC2` the INHIBITION was 59.18%.
For `Cc1ccc(O)c(C(=O)N2CCOCC2c2c(C)nn(C)c2C)c1` (stereo not drawn), the INHIBITION was 60.71%.
In the case of `CC(C#N)CN(C)Cc1cc(Cl)cc2cccnc12` (stereo not drawn), the INHIBITION is reported as 28.91%.
`COCCC1COC2(CCN(C(=O)c3ccncc3)CC2)C1` (stereo not drawn) was tested, and the INHIBITION was 2.5%.
Compound `Cc1cc(C)nc(C2CCCN2C(=O)c2cnccn2)n1` (stereo not drawn) has an INHIBITION of -48.89%.
Work on `Cn1cc(C2CCCN2C(=O)Cc2n[nH]c3ccccc23)cn1` (stereo not drawn) yielded an INHIBITION of 63.95%.
Compound `COc1ncnc(N(C)C)c1NC(=O)Cc1cc(F)ccc1F` has an INHIBITION of -73.79%.
For `CNC(=O)C1(N2CCC[C@H]2C(=O)NC2CCCCC2)CCOCC1`, the INHIBITION was 20.87%.
In the case of `CCCN1C[C@@H]2CC[C@H]1CN(Cc1cccc(-n3cccn3)c1)C2`, the INHIBITION is reported as -15.64%.
`COc1ccc(-c2ccc(C(=O)NS(C)(=O)=O)c(F)c2)c(F)c1` gave an INHIBITION of -27.53%.
In the case of `CC(O)CN1CCN(C(=O)c2cnc(OC(C)C)c(Cl)c2)CC1` (stereo not drawn), the INHIBITION is reported as 19.59%.
`CCOC(=O)N1C[C@@H]2CC[C@H]1CN(Cc1ccccc1)C2` was tested, and the INHIBITION was 18.19%.
Work on `O=C(CN1C(=O)c2ccccc2C1=O)N1CCOC2(CCOCC2)C1` yielded an INHIBITION of 13.46%.
`Cc1ccc(S(=O)(=O)N(C)CC(C)O)c(F)c1` (stereo not drawn) showed an INHIBITION of 56.69%.
Compound `O=C(NCC1CCCN1CCc1ccccc1)NCC1(O)CCC1` (stereo not drawn) has an INHIBITION of 57.34%.
`CC(NC(=O)N1CCc2ccccc2C1)c1nncn1C` (stereo not drawn) gave an INHIBITION of -56.96%.
Work on `CC(C)(CO)CCCNC(=O)NC1(c2cccc(F)c2)CC1` yielded an INHIBITION of 57.16%.
For `O=C([C@H]1C[C@H]2OCC[C@H]2N(Cc2ccoc2)C1)N1CCCCO1`, the INHIBITION was 21.77%.
`CCN1C[C@H]2C3(CCN(C(=O)NC(C)C)CC3)CC[C@@]2(C(=O)NC)C1` gave an INHIBITION of 45.36%.
`CC(CNC(=O)N1CCN(c2cnccn2)CC1)Cc1cccs1` (stereo not drawn) showed an INHIBITION of 17.75%.
`COc1ccc(C(O)CNC(=O)Nc2cc(C)nn2C)cc1` (stereo not drawn) gave an INHIBITION of 34.83%.
In the case of `CNC(=O)c1cccnc1N1CCN(Cc2ccccc2)C(CCO)C1` (stereo not drawn), the INHIBITION is reported as -4.52%.
`O=C(c1cccn1Cc1cccs1)N1CCC(C(=O)N2CCCC2)CC1` gave an INHIBITION of 17.42%.
Work on `Cc1ccc(-c2ccc(Cl)nn2)cc1S(=O)(=O)N1CCOCC1` yielded an INHIBITION of 4.88%.
Compound `Cc1nn(C)cc1C(=O)N1CCCN(C2Cc3ccccc3C2)CC1` has an INHIBITION of 19.12%.
Work on `CCC(=O)Nc1ccc(C(C)NC(=O)COC)cc1` (stereo not drawn) yielded an INHIBITION of -64.67%.
For `O=C(NCc1ccco1)C1CCCN1Cc1nc(-c2ccco2)no1` (stereo not drawn), the INHIBITION was -43.47%.
Compound `N#Cc1ccc(SCCOCCO)c(F)c1` has an INHIBITION of 53.63%.
Work on `CCn1c(N)nc2cc(C(=O)N(C)Cc3cc(C(C)(C)C)n[nH]3)cnc21` yielded an INHIBITION of 58.17%.
With `COCCNC(=O)CN(C)C(C)c1nc(C)no1` (stereo not drawn) the INHIBITION was -4.01%.
Compound `COc1cccc(-c2noc(C3CCN(Cc4ccncc4)C3)n2)c1` (stereo not drawn) has an INHIBITION of -22.79%.
For `O=C(C1CCOCC1)N1CCc2ncc(CN3CCCCC3)n2CC1`, the INHIBITION was 41.28%.
With `CCOc1ccc(S(=O)(=O)NCCc2ccc(N(C)C)cc2)cc1F` the INHIBITION was 21%.
With `COC(=O)C1CCN(C(=O)c2nnc3ccc(Cl)cc3n2)CC1` the INHIBITION was 24.52%.
`CC(C)=CCN1CCN(C(=O)COc2ccccc2)[C@H]2CS(=O)(=O)C[C@H]21` gave an INHIBITION of 41.68%.
For `Cn1c(=O)ccn(CC(=O)Nc2cnccc2O)c1=O`, the INHIBITION was 16.37%.
`CCC1CN(c2nnc(C)c(C)c2C#N)CCO1` (stereo not drawn) gave an INHIBITION of 11.18%.
In the case of `O=C(c1ccco1)N1CCC[C@]2(C[C@H](Oc3ncccc3F)CO2)C1`, the INHIBITION is reported as -9.69%.
`CCOc1ncccc1NC(=O)N1CCCN(C(=O)OC)CC1` gave an INHIBITION of 12.81%.
For `COc1ccc(C[C@H]2CN(C(=O)c3ccncc3)CC[C@@H]2OC)cc1`, the INHIBITION was -9.66%.
`Oc1coc2cc(OC[C@@H]3CCCN4CCCC[C@H]34)ccc12` was tested, and the INHIBITION was -61.71%.
`COc1cc(CNC(C)c2cccc(Cl)c2)cc(OC)c1OC` (stereo not drawn) was tested, and the INHIBITION was 27.88%.
Work on `O=C(Nc1cnc2n1CCCC2)C1CCCN1C1CCNCC1` (stereo not drawn) yielded an INHIBITION of -26.04%.
With `CC(C)N(Cc1ccc(C#N)cc1)Cc1nnsc1Cl` the INHIBITION was 22.34%.
Compound `c1csc(CN2CCC3(CCOCC3COCC3CC3)CC2)n1` (stereo not drawn) has an INHIBITION of -23.51%.
In the case of `O=C(CCc1nc2cc(Br)cnc2[nH]1)NCc1cccnc1`, the INHIBITION is reported as 10.22%.
`Cc1cccc(NC(=O)c2[nH]nc(C(C)C)c2Br)n1` gave an INHIBITION of 80.46%.
For `N#Cc1c(F)cccc1NCCCOCC1CCOC1` (stereo not drawn), the INHIBITION was -39.57%.
`O=C(CN1CCC(c2ccccc2)CC1)NCc1cc2n(n1)CCNC2` was tested, and the INHIBITION was 5.21%.
In the case of `CNC(=O)C1CCN(Cc2nc(-c3ccc(SC)cc3)oc2C)C1` (stereo not drawn), the INHIBITION is reported as 13.94%.
For `CN(C(=O)CCNC(=O)C1COc2ccccc21)c1ccccc1` (stereo not drawn), the INHIBITION was -0.3%.
`Fc1cccc(Nc2nc(N3CCCC3)nc3c2CNCC3)c1` was tested, and the INHIBITION was 32.67%.
Work on `CN(Cc1cccc(F)c1)C(=O)CN1CCCC(Cn2cncn2)C1` (stereo not drawn) yielded an INHIBITION of 53.1%.
In the case of `COc1ccc(CN2CCN(C3CCc4ccccc4C3)CC2)cc1O` (stereo not drawn), the INHIBITION is reported as 59.48%.
Work on `NC(=O)COc1ccc(CN2CCC(O)(CN3CCCCC3)C2)cc1Cl` (stereo not drawn) yielded an INHIBITION of -32.93%.
Work on `COc1cc(OCC(=O)NCCc2ccccc2)cc(OC)c1OC` yielded an INHIBITION of 28.85%.
Work on `CSc1nnc(C2CCN(C(=O)N3CCCC3)CC2)n1C` yielded an INHIBITION of 5.83%.
`Fc1ccc(CC2CCN(Cc3cscn3)CC2)cc1` gave an INHIBITION of -23.58%.
With `CCc1noc(C)c1C(=O)N1C[C@H](NS(C)(=O)=O)[C@@H](C2CC2)C1` the INHIBITION was 5.47%.
Compound `O=C1CN(C(=O)CN(CC2CCC2)CC(F)(F)F)CCN1` has an INHIBITION of 19.92%.
`COCC1Cn2nnc(-c3cnn(C)c3)c2CN1Cc1ccoc1` (stereo not drawn) was tested, and the INHIBITION was 19.42%.
`CC(C)(C)c1n[nH]c(C2CN(C(=O)c3ccsc3)CCO2)n1` (stereo not drawn) showed an INHIBITION of 31.19%.
`CCC(CC)c1cc(CNC(=O)N2CCCC(N(C)C)C2)on1` (stereo not drawn) gave an INHIBITION of 28.23%.
`O=C(CCC(F)(F)F)N1CCCC2(CCC(=O)N(CC3CC3)C2)C1` (stereo not drawn) showed an INHIBITION of -6.04%.
Compound `COc1ccc(C(CC(=O)O)NC(=O)c2cc(C)on2)cc1` (stereo not drawn) has an INHIBITION of 73.09%.
Compound `COc1ccc(NC(=O)CCC2CCCN(S(=O)(=O)C3CC3)C2)cc1Cl` (stereo not drawn) has an INHIBITION of 13.99%.
Compound `COC(=O)C1CCN(C(=O)NCC(C)Cc2cccs2)CC1` (stereo not drawn) has an INHIBITION of 55.39%.
`O=C(C1CCS(=O)(=O)CC1)N1CCC(Cc2ccc(F)cc2)CC1` showed an INHIBITION of 9.75%.
In the case of `O=C(C1CCCC1)N1CC2(CCN(C3COC3)CC2)Cc2ccccc21`, the INHIBITION is reported as -3.1%.
In the case of `CC(=O)N[C@@H]1CN(Cc2ccccc2C#N)C[C@H]1c1ccc(C)cc1`, the INHIBITION is reported as 28.19%.
`COC(=O)CCCn1ccnc1-c1ccccc1` gave an INHIBITION of 1.42%.
`CC(C)(O)CCc1ccc(C(=O)NCC2CCCOC2)cc1` (stereo not drawn) showed an INHIBITION of 42.27%.
`CC1(C)CN(Cc2csc(CS(C)(=O)=O)n2)Cc2ccccc21` gave an INHIBITION of 52.98%.
In the case of `Cc1nccn1-c1nccnc1C1CCN(Cc2ccc(F)cc2)CC1`, the INHIBITION is reported as -42.32%.
For `COc1ccccc1CC(=O)NC(C)c1nc2cccnc2n1C(C)C` (stereo not drawn), the INHIBITION was 24.44%.
`CCc1ccc(C2CC(=O)Nc3cc(NS(C)(=O)=O)ccc32)o1` (stereo not drawn) was tested, and the INHIBITION was -24.85%.
`CC(C)(C#N)CCCS(=O)(=O)c1nccn1-c1cccc(F)c1` showed an INHIBITION of 19.33%.

Source: ChEMBL document CHEMBL4513216, “Probing the Open Global Health Chemical Diversity Library for Multistage-Active Starting Points for Next-Generation Antimalarials” (ACS Infect Dis, 2020)
